Source: PubChem
Cycloheximide cs – counter-screen for Shiga toxin inhibitors: cycloheximide protein synthesis inhibition. cell reporter, cycloheximide protein synthesis inhibition counterscreen. max response, %. actives 12% (n = 300,000). AID 2314; in the data active means max response mostly above about 13%, no sharp cut-off; inactive means mostly below about 14%; further: read at 38.3 µM for the half of the compounds with a filed dose
FBPA Giardia inh – inhibitors of Giardia lamblia fructose-1,6-bisphosphate aldolase. Potency, µM (top dose mostly 59.6 µM), usual class: inhibitors. actives 0.71% (n = 290,000). purified Giardia FBPA. A8B2U2; further: nearly all actives have a fitted effect of over 55% in size
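40 nM FBPA preincubated 10 min at RT with compound (up to 57.5 uM final), then substrate plus GAPDH/TPI/NAD/arsenate coupling and diaphorase/resazurin added. Fluorescence read after 20 min at RT, 525/598 nm.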
LmPK inhibitor – blocks Leishmania mexicana pyruvate kinase activity | Q27686 | purified LmPK, Kinase-Glo ATP luminescence, 1 h | Potency, µM (series often up to 57.5 µM), usual class: inhibitors | actives 0.37% (n = 290,000) | AID 1721
Target sequence (Q27686 whole entry, looked up): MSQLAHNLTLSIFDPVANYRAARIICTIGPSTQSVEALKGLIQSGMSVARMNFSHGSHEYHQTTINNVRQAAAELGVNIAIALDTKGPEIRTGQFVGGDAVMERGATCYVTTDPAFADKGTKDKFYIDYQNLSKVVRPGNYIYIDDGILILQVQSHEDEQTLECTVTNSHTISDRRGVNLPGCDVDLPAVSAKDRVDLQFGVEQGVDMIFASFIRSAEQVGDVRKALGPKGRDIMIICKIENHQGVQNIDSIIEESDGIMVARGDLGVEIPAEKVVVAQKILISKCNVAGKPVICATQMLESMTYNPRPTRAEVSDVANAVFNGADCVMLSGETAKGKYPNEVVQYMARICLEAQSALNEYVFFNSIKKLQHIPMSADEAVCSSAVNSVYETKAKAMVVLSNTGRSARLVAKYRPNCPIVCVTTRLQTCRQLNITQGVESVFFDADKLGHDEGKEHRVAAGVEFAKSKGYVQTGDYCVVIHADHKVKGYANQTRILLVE
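Purified LmPK (0.1 nM) with 0.5 mM PEP and 0.1 mM ADP in imidazole buffer pH 7.2 with MgCl2/KCl, 1 h at room temperature. ATP formed was read by luciferase luminescence and normalized to no-enzyme and uninhibited controls.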
Sm TGR inh – S. mansoni TGR enzyme inhibition; Potency, µM (titrated, usually from 114 µM), hits mostly inhibitors; actives 3% (n = 360,000); Q962Y6; purified TGR, DTNB reduction, TNB absorbance 405 nm; further: nearly all actives have a fitted effect of over 60% in size
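TGR 20 nM + NADPH 100 uM (dispensed conc.), cpd preinc 15 min RT; start with NADPH (500 uM addition) then DTNB (15 mM addition). Kinetic TNB absorbance, 405 nm filter. Four-parameter Hill fit across titration.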
Shiga inhibitor – inhibitors of Shiga toxin in Vero cells; Vero cells, Shiga toxin protein synthesis inhibition reporter; inhibition, % at 38.7 µM; actives 9.2% (n = 290,000); AID 2315; in the data active means inhibition mostly above about 28%, no sharp cut-off; inactive means mostly below about 43%
Tb PYK inh – T. brucei pyruvate kinase inhibition; TbPYK enzyme, Kinase-Glo Plus ATP luminescence, 45 min; Q57TT1; Potency, µM (doses to about 76.8 µM), usual class: inhibitors; actives 0.12% (n = 410,000); further: nearly all actives have a fitted effect of over 50% in size
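Readout: single end-point luminescence (Kinase-Glo Plus, 10 min). Reaction conditions were TbPYK/substrate plus 130 uM ADP, 45 min at RT, pH 7.2 TEA buffer. No-enzyme wells served as controls, and data were normalized before concentration-response fitting.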
A number is an active result; – = inactive; ? = inconclusive; · = no result shown; + = active, no number; ! = not active in a repeat; [ ] = dose if it differs, or a comment. Shown is part of a subset that was picked to be rich in hits. Unless noted, the call rests on the fitted dose curve; in most records, active means well fitted curve in the direction sought with a large enough effect; inconclusive means small, poorly fitted or top-dose-only effect, or another doubt; inactive means no such curve, though single readings can be large; an effect the other way counts as inactive or inconclusive.

SMILES	Cycloheximide cs	FBPA Giardia inh	LmPK inhibitor	Sm TGR inh	Shiga inhibitor	Tb PYK inh
C/C(=N\NC(=O)c1nnn(-c2nonc2N)c1CSc1ccc(C)cc1)c1cccnc1	·	·	·	·	·	–
CCOc1ccc2nc(NC(=O)C3CCN(C(=O)c4ccco4)CC3)sc2c1	27	–	–	–	74	–
C[C@H]1[C@H]2CC[C@H]3[C@@H]4CC=C5C[C@@H](N(C)C)CC[C@]5(C)[C@H]4CC[C@]23CN1C	·	–	·	·	·	·
COc1ccccc1NS(=O)(=O)c1cccc(C(=O)NNC(=O)C(C)NC(=O)c2ccco2)c1 (stereo not drawn)	·	·	·	·	·	–
Cc1ccc(NC(=O)c2cnccn2)c(C)c1	21.0	–	–	–	37.6	–
CC(C)C[C@H](NC(=O)[C@H](CC(C)C)NC(=O)[C@H](Cc1ccccc1)NC(=O)[C@@H](N)CO)C(=O)N[C@@H](CCCN=C(N)N)C(=O)N[C@@H](CC(N)=O)C(=O)O	–	–	·	·	–	·
COc1ccc(/C(C)=N/NC(=O)C2CC2)cc1	–	–	–	·	42	–
CCN(CC)S(=O)(=O)c1cc(C(=O)Nc2ccc(Cl)cn2)ccc1C	33	–	–	–	79	–
CCCS(=O)(=O)NC(=O)C1(C)CCN(C(=O)c2c(F)cccc2F)C1 (stereo not drawn)	·	·	·	·	·	–
CC1CCCCN1C(=O)CSc1nnc(-c2ccco2)o1 (stereo not drawn)	36.8	–	–	–	108.1	–
CC1(C(=O)Nc2ccc(F)c(Cl)c2)Cc2c(-c3ccccc3)ccnc2O1 (stereo not drawn)	·	·	·	·	·	–
COc1ccccc1OCc1nnc(SCC(=O)NCc2ccco2)n1Cc1ccco1	–	–	–	15.8µM	–	–
O=C1[C@H]2[C@H]3[C@H](O)[C@H](O)C/C(=N/OCc4ccccc4)[C@@H]3CC[C@@H]2C(=O)N1C1CCCCC1	·	–[12.9 µM]	·	·	·	·
CC(C)Oc1ccc(C(=O)Nc2cccc3cccnc23)cc1	26.9	–	–	–	59.3	–
CCOc1cccc(CNc2ccc(O)cc2)c1OCc1ccccc1Cl	–	–	–	44.7µM!	–	?
O=C(COc1ccccc1)c1cn(Cc2ccccc2)c2ccccc12	17.6	–	–	–	–	–
CC1(C)Cc2c(cnn2-c2cccc(F)c2)C(NC(=O)CN2CCCC2=O)C1 (stereo not drawn)	11	–	–	–	11	–
CCOC(=O)C1CCN(C(C)C(=O)c2c[nH]c3ccccc23)CC1 (stereo not drawn)	–	–	–	–	–	–
Nc1ccc(Nc2ccccc2N)cc1	–	?	–	?	–	–
Cc1ccc(NC(=O)CCC(=O)c2cccs2)nc1	·	·	·	50.1µM	·	–
COc1ccc(N2CCN(CC(=O)c3ccc(Cl)cc3)CC2)cc1	–	–	–	11µM	–	–
Cc1ccc2oc(C(=O)Nc3nonc3C)c(C)c2c1	28	–	–	–	67	–
Cc1cccc(N2CCN(C3=NC(=O)C(=C4CCCCC4)S3)CC2)c1	–	–	–	–	–	·
O=C(CC(Nc1cccc(Cl)c1Cl)C(=O)OCC(=O)c1cccs1)c1ccccc1 (stereo not drawn)	–	–	–	–	–	–
Cc1[nH]n(-c2ccccc2)c(=O)c1/C=N/N(C)c1ccccc1	–	–	–	–	45	–
SMILES	Cycloheximide cs	FBPA Giardia inh	LmPK inhibitor	Sm TGR inh	Shiga inhibitor	Tb PYK inh
COc1cccc(NC(=O)c2ccc(-n3cccn3)nc2)c1	40.2	–	–	–	26.0	–
COc1ccccc1N1CCN(C(=O)CN2C(=O)C3CCCCC3C2=O)CC1 (stereo not drawn)	28	–	–	–	77	–
COc1ccccc1C(=O)Nc1nc(-c2ccc3c(c2)OCCO3)cs1	28	–	–[11.5 µM]	–	57	–
O=C(c1ccccc1)N1CCc2ccccc21	–	–	–	–	–	–
COc1ccc(-c2nnc(SCC(=O)NC3CC3)o2)cc1	·	·	·	–	·	–
COc1ccc(OC)c(CNC(=O)C(C)n2c(C)c3cnn(-c4ccccc4)c(=O)c3c2C)c1 (stereo not drawn)	·	·	·	–	·	–
O=C(Cn1c(=O)n(Cc2ccc(F)cc2)c(=O)c2sc3ccccc3c21)Nc1ccc(F)cc1F	–	·	·	–	–	–
Cc1cccc(NC(=O)c2cc(S(=O)(=O)NCc3ccco3)ccc2F)c1C	47	–	–	–	63	–
COc1cccc(Nc2nc(-c3sc(NC(=O)c4ccco4)nc3C)cs2)c1	–	–	–	–	–	–
CCN1CCN(CCCNC(=O)c2ccccc2NC(=O)C2=C(C)OCCS2)CC1	–	·	–	–	–	–
COC(=O)c1ccc(CSCC(=O)Nc2ccccc2)cc1	–	–	–	–	–	–
